Measurements published in PubChem BioAssay (NCI).
About 83,000 compounds went through this panel and 20% of them were active in at least one assay; those are over-represented in the sample as a whole.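 96-well plates, one dose, 48 hours. Percent growth reported; active if below 10.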 A number with no mark means an inactive call. Activity calls are given as the source filed them.

System: NCI-H460 lung
Assay: NCI-60 one-dose screen, 48 h (100 = growth as untreated, 0 = no growth, -100 = all killed)
Settings: 10 µM unless noted

Row | Structure (SMILES) | growth
1 | C=C1CCC2C3(C)COC(c4cc(F)cc(F)c4)OC3CCC2(C)C1CC(O)C1=CCOC1=O (stereo not drawn) | 66.3%
2 | CC(=O)Nc1ccc(C(=O)NC(=S)Nc2ccc(S(N)(=O)=O)cc2)cc1 | 102%
3 | COc1cc(C2CC(c3cc(OC)c(OC)c(OC)c3)=Nc3c(N)nc(N)nc3N2)ccc1Oc1nc(NCCO)nc(N2CCOCC2)n1 (stereo not drawn) | 106%
4 | CC1=C(C(=O)c2ccccc2)C(c2cccc(Cl)c2Cl)n2c(nc3ccccc32)N1 (stereo not drawn) | 60.9%
5 | CN1CCc2c(sc3ncnc(N/N=C/c4ccc(Cl)cc4Cl)c23)C1 | 10.1%
6 | O=C(COc1ccc(NC(=O)Nc2ccc(Cl)c(Cl)c2)cc1)N=Nc1c(O)[nH]c2ccc(Br)cc12 | 7.45% (active)
7 | Cn1cc(NC(=O)c2cc(NC(=O)c3ccc(C#Cc4ccccc4)cc3)cn2C)cc1C(=O)NCCCN1CCOCC1 | -15.3% (active)
8 | COCOc1cc2oc(C(=O)N[C@@H](Cc3ccccc3)C(O)C(=O)NCc3ccccc3)c(C)c(=O)c2cc1OCOC (stereo partly drawn) | 9.45% (active)
9 | Cc1ccc(C(=O)CSc2nc3ccc(C)cc3c(=O)n2-c2ccc(F)cc2)cc1 | 32.7%
10 | CC(C)c1ccc2c(N)c(C(=O)Nc3ccc(C(F)(F)F)cn3)sc2n1 | 61.6%
11 | CN(C)CCn1c2ccccc2c2nc3ccc([N+](=O)[O-])cc3nc21 | 4.86% (active)
12 | COc1cc2c(c(OC)c1OC)C(=O)CC(c1cccc(NC(=O)c3cc(NC(=O)[C@H](CO)NC(=O)OC(C)(C)C)ccc3Cl)c1)O2 (stereo partly drawn) | 34.3%
13 | Cc1cccc(NC(=O)[C@]23CCC(C)(C)CC2C2=CCC4[C@@]5(C)C[C@@H](O)[C@H](O)[C@@](C)(CO)C5CC[C@@]4(C)[C@]2(C)CC3)c1 (stereo partly drawn) | -18.3% (active)
14 | CC(=O)Nc1ccc(-n2cnc3ccc(-c4ccc(O)cc4)cc32)cc1 | 38.7%
15 | NC(=S)Nc1cccc(NC(N)=S)c1 | 110%
16 | O=C(/C=C/c1ccc(O)c(O)c1)NC1CCOC1O (stereo not drawn) | 116%
17 | CCN1C(=O)/C(=N\N=C(/C)c2ccc3c(c2)Nc2ccccc2S3)c2cc(Cl)ccc21 | 63.4%

Row | Structure (SMILES) | growth
18 | S=C(NCCc1ccccc1)Nc1ccc(OCc2nc3ccccc3[nH]2)cc1 | 108%
19 | COc1ccc(-c2nc(SC(C)C)nc(NCCc3c[nH]c4ccccc34)c2C#N)cc1 | 24.1%
20 | S=C(Nc1ccccc1)Nc1ccc(OCc2nc3ccccc3[nH]2)cc1 | 31.3%
21 | CC1(C)CC[C@]2(C(=O)Nc3ccc(Br)cc3)CC[C@]3(C)C(=CCC4[C@@]5(C)C[C@@H](O)[C@H](O)[C@@](C)(CO)C5CC[C@]43C)C2C1 (stereo partly drawn) | -42.1% (active)
22 | CC12CC[C@@H]3[C@]4(C)COC(c5c(F)cccc5F)O[C@@H]4CC[C@@]3(C)[C@@H]1CC(C1=CCOC1=O)O2 (stereo partly drawn) | 96.3%
23 | Cc1ccc(Cc2cnc(NC(=O)c3ccc(/C=C4\SC(=S)N(C)C4=O)cc3)s2)cc1 | 39.6%
24 | CC(=O)Nc1ccc(-n2cnc3cc(-c4ccc(O)cc4)ccc32)cc1C(F)(F)F | 9.22% (active)
25 | Cn1cc(NC(=O)c2cc(NC(=O)c3ccc(/C=C/c4ccccc4)cc3)cn2C)cc1C(=O)NCCCN1CCOCC1 | -51.6% (active)
26 | CN(C)CCCNC(=O)c1cc(NC(=O)c2cc(NC(=O)c3ccc(/C=C/c4ccccc4)cc3)cn2C)cn1C | 19.5%
27 | CC(=O)OC[C@@]1(C)C2CC[C@]3(C)C(CC=C4C5CC(C)(C)CC[C@]5(C(=O)Nc5ccc(Br)cc5)CC[C@]43C)[C@@]2(C)C[C@@H](OC(C)=O)[C@@H]1OC(C)=O (stereo partly drawn) | 17%
28 | COc1ccc(NC(=O)Cn2c(O)c(N=Nc3ccc(S(N)(=O)=O)cc3)c3ccccc32)cc1 | 21.3%
29 | S=C(Nc1ccc(OCc2nc3ccccc3[nH]2)cc1)NC1CCCCC1 | 125%
30 | Cc1ccc(NC(=O)[C@]23CCC(C)(C)CC2C2=CCC4[C@@]5(C)C[C@@H](O)[C@H](O)[C@@](C)(CO)C5CC[C@@]4(C)[C@]2(C)CC3)cc1 (stereo partly drawn) | 3.15% (active)
31 | O=S(=O)(Nc1cccc(-n2cnc3cc(-c4ccc(O)cc4)ccc32)c1)C1CC1 | 15.8%
32 | Cn1cc(-c2nnc(N)nc2-c2c[nH]c3ccccc23)c2cccnc21 | 15.2%
33 | CN(C)c1ccnc(CNCCSC2(c3ccc(C(F)(F)F)cc3)c3ccccc3CCc3ccccc32)c1 | -80.5% (active)
